TR SRC2 fluor cs = alters Texas Red total fluorescence, flagging assay interference. hit rate 0.29% among 280,000. Potency, µM (highest dose often 106 µM), inactives show top-dose fluorescence change, negative = quenching. AID 1479. TRb/SRC2 Texas Red total fluorescence interference; active means well fitted curve in either direction with a large enough effect; inconclusive means small, poorly fitted or top-dose-only effect
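Flags fluorescent or light-absorbing compounds by total fluorescence, S + 2P, at 555 nm excitation and 632 nm emission. Mixture: 20 nM Texas Red SRC2 peptide, 0.6 uM human TRb LBD, 1 uM T3, 5% DMSO; compound exposure 5 h at ambient temperature.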
Tau fibril FP = blocks human tau fibril formation measured by polarization | AID 1468 | P10636 | Potency, µM (highest dose often 57.7 µM), without a hit: top-dose activity, negative = inhibition, actives largely listed as inhibitors | hit rate 0.39% among 280,000 | K18 P301L tau heparin fibrillization, Alexa594 FP, 6 h; further: nearly all actives have a fitted effect of over 55% in size
Target sequence (P10636 561-689 P618L limits assumed): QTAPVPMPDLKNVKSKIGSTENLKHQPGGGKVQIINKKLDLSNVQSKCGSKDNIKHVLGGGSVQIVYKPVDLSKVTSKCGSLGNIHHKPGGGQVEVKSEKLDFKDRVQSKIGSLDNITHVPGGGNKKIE
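Read-out: fluorescence polarization of Alexa 594-labeled tau (0.24 uM), 555 nm excitation, 632 nm emission. Mixtures held 15 uM unlabeled K18 P301L, compound and 20 uM heparin, pH 7 acetate buffer, incubated 6 hr at 37 C.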
TRb-SRC2 inh = inhibitors of human thyroid hormone receptor beta-SRC2 interaction. P10828. TRbeta-SRC2 peptide binding, fluorescence polarization; receptor liganded with 1 µM T3. Potency, µM (series often up to 106 µM), for inactives: at the highest dose activity change, negative = inhibition, hits mostly inhibitors. hit rate 0.065% among 280,000;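 further: plate controls were bound peptide for no effect and peptide without receptor for full effect; nearly all actives have a fitted effect of over 50% in size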
Target sequence (P10828 whole entry, looked up): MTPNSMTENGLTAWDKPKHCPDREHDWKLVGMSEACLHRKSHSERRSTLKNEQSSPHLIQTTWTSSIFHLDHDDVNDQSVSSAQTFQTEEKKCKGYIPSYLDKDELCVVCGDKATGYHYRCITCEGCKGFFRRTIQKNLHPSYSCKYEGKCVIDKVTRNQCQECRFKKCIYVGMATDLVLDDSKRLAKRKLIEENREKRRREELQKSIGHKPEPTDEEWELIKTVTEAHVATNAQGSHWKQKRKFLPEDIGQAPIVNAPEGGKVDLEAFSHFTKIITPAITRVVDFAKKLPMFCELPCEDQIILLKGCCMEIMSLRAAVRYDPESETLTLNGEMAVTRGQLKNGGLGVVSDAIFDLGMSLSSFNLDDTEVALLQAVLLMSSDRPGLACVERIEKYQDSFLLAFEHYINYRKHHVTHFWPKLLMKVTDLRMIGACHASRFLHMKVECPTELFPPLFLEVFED
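TRb LBD 0.6 uM + Texas Red SRC2 peptide 20 nM, 1 uM T3, Tris buffer w/ 5% DMSO; compound pinned, 5 h RT; FP read ex 555/em 632; normalized to unbound and bound controls.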
Tau fluor counter = counter-screen for tau fibril formation inhibitors | tau K18 P301L Alexa594 fluorescence, heparin fibrillization | Potency, µM (doses to about 57.7 µM), for inactives: at the highest dose activity change, negative = decrease | hit rate 0.93% among 280,000 | AID 1463; further: nearly all actives have a fitted effect of over 55% in size
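Human K18 P301L tau (15 uM unlabeled plus 0.24 uM Alexa 594-labeled, final) in 100 mM sodium acetate pH 7 was mixed with compound and 20 uM heparin and incubated 6 hr at 37 C.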
Tau fibril ThT = blocks human tau fibril formation measured by thioflavin T | hit rate 2.1% among 270,000 | Potency, µM (series often up to 57.4 µM), for the others: at the top dose activity, negative = inhibition, actives largely listed as inhibitors | recombinant tau K18 P301L, heparin-induced fibrillization, ThT fluorescence | P10636; further: nearly all actives have a fitted effect of over 55% in size
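ThT emission at 510 nm, taken 1 hr after adding 30 uM dye, quantifies aggregates formed when 20 uM heparin acts on human tau K18 P301L for 6 hr at 37 C.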
* hit, by the source's call; ? = inconclusive; . = no result shown; [ ] = dose if it differs, or a comment. Hits are enriched below; roughly 3.1% of the tested compounds scored in any of these assays. Unless noted, the call rests on the fitted dose curve; in most records, active means well fitted curve in the direction sought with a large enough effect; inconclusive means small, poorly fitted or top-dose-only effect, or another doubt; inactive means no such curve, though single readings can be large; an effect the other way counts as inactive or inconclusive. Unless noted, on the % scale 0 is the no-effect control and ±100 the full control effect; potency means the concentration at half of the fitted maximal effect.

SMILES	TR SRC2 fluor cs	Tau fibril FP	TRb-SRC2 inh	Tau fluor counter	Tau fibril ThT
CC1CCCN(S(=O)(=O)c2ccc(N3CCCCS3(=O)=O)cc2)C1 (stereo unspecified)	0%	8%	3%	13%	6%
O=C(O)c1ccc(N/N=C/c2ccc(-c3cc(Cl)ccc3Cl)o2)cc1	-6%	-1%[0.0958 µM]	-4%	10%[0.0958 µM]	.
O=C(OCn1ncc(Br)c(Br)c1=O)c1ccc(F)cc1	-2%	?	-6%	-6%	?
COC(=O)c1ccc(NS(=O)(=O)c2ccc3[nH]c4c(c3c2)CCCC4)cc1	28µM*[quencher]	-14%	-5%	10µM*[quencher]	1%
CCOc1ccc(NC(=O)c2c(NCc3cccnc3)sc3c2CCC(C)C3)cc1 (stereo unspecified)	-16%	-11%	-7%	?	16µM*
CN(C)c1ccc(/C=C2\SC(=O)N(CCc3nnc(N)s3)C2=O)cc1	8%	8%	7%	-21%	?
CCCCCCCCS(=O)C1CS(=O)(=O)CC1O (stereo unspecified)	10µM*[fluorescent]	-10%	5µM*	-6%	-5%
CCC(C(=O)NCc1ccc2c(c1)CCN2C(=O)c1ccc(F)cc1)c1ccccc1 (stereo unspecified)	-3%	5%	-1%	-11%	-2%
CC(Sc1nnc(Nc2ccccc2)s1)C(=O)NC1CCCc2ccccc21 (stereo unspecified)	-23%	5%	-1%	1%	8%
C=CC(=O)OCC[N+](C)(C)C	-2%[201 µM]	.	2%[201 µM]	.	.
CCCCCCCCCCCCCCN	-5%[201 µM]	.	3%[201 µM]	.	.
COCCCNc1oc(-c2ccc(COc3ccc(Cl)cc3)o2)nc1C#N	-8%	?	-3%	11µM*[quencher]	?
O=C(Cn1c(=O)c2cccn2c2ccccc21)Nc1cc(F)ccc1F	3%	-15%	6%	-18%	3%
Cc1ccc(Nc2c(-c3ccccn3)nc3cc(C)ccn23)cc1	-2%	9%	-5%	-26%	?
Cc1n[nH]c(=S)n1/N=C/c1ccc(-c2ccccc2[N+](=O)[O-])o1	0%	7%	-4%	-21%	?
COc1cccc(NC(=O)CCc2nc3c(C)nn(-c4ccc(C)cc4)c3n(C)c2=O)c1	0%	-8%	-6%	9%	6%
COc1ccc(N=C2S/C(=C\c3ccc(N4CCOCC4)o3)C(=O)N2CCc2c[nH]c3ccccc23)cc1	-3%	6%	0%	?	14µM*
COc1ccc2c(c1)-c1c(ssc1=S)C(C)(C)N2	-5%	-10%	4%	16µM*[quencher]	14µM*
CC(C)Oc1ccc(C(=O)N2CC(=O)Nc3ccc(F)cc3C2c2ccc(F)cc2)cc1 (stereo unspecified)	-1%	-5%	3%	-15%	-14%
CC(=O)Nc1ccc(Nc2nc(C)nc3c2oc2ccccc23)cc1	-11%	-2%	-1%	-25%	?
Cc1[nH]c(N=Nc2ccccc2)nc1N=Nc1ccccc1	-4%	-1%	2%	?	3.5µM*
CCc1ccc(NS(=O)(=O)c2ccc3[nH]cc(C(=O)NCCc4ccccc4)c(=O)c3c2)cc1	1%	?	-4%	1%	8%
O=C(O)CCN1C(=O)/C(=C\c2ccc(-c3nc4ccccc4s3)o2)SC1=S	-1%	-16%	-2%	-28%	2µM*
CCOc1ccc(/C=C/C(=O)c2c(O)c3ccccc3oc2=O)cc1	-1%	3%	-7%	1%	?
Nc1nc(-c2ccccc2)c(N=Nc2cccc3ccccc23)s1	-6%	18µM*	8%	3.2µM*[quencher]	2.8µM*
SMILES	TR SRC2 fluor cs	Tau fibril FP	TRb-SRC2 inh	Tau fluor counter	Tau fibril ThT
CN(C)c1ccc(N=NS(=O)(=O)O)cc1	-3%[201 µM]	.	-6%[201 µM]	.	.
O=C(CSc1nc2ccccc2n1Cc1ccccc1Cl)NCc1ccccc1	-2%	4%	1%	-12%	-13%
COC(=O)N1CC=CC1(C)C(=O)NCc1ccc(C)o1 (stereo unspecified)	4%	?	11%	-19%	22µM*
CCOc1ccccc1NC(=O)c1c(NC(=O)COc2ccccc2)sc2c1CCCCC2	2%	5%	-8%	-5%	-4%
CC(C)N(C(=O)CSc1cn(CC(=O)N2CCCCCC2)c2ccccc12)C(C)C	0%	-6%	2%	-7%	-13%
Cc1cccc(C)c1NS(=O)(=O)c1ccc2c(c1)[C@H]1C=CC[C@H]1[C@@H](c1ccc(Cl)cc1)N2	0%	-2%	11%	?	?
COc1ccc(C2=C(C)C(=O)N(Cc3ccc(C(=O)NCc4cccc(C)c4)cc3)S2(=O)=O)cc1	158µM*[quencher]	-4%	-24%	-19%	-4%
COc1ccc(OC)c(Nc2nc(-c3sc(NC(=O)CC(C)C)nc3C)cs2)c1	-4%	-5%	7%	13µM*[quencher]	?
Cc1cc(N2CCOCC2)ccc1/C=C\[N+](=O)[O-]	-2%	13%	-4%	?	11µM*
COc1ccccc1C1(O)CCN(CCCn2c3ccccc3c3ccccc32)CC1	0%	.	11%	.	.
CCOC(=O)CSc1nc(Nc2ccc3c(c2)OCO3)c2ccccc2n1	-5%	14%	-2%	13µM*[quencher]	?
CCCn1c(C)cc(C(=O)COc2ccc(C)nc2[N+](=O)[O-])c1C	-4%	8%	-6%	-7%	-13%
Cc1oc(-c2ccccc2)nc1Cn1c(=O)cc(-c2ccccc2)c2c(C)nn(C)c21	-3%	5%	-10%	0%	?
CCCCCCN1C=C/C(=C\C=C(C#N)C#N)c2ccccc21	45µM*[fluorescent]	-19%	40µM*	-10%	?
Cc1ccc(C(=O)Oc2csc(=S)n2C(=O)c2ccc(C)cc2)cc1	-12%	?	2%	-30%	10µM*
CCc1cccc2c1NC1(CCCC1)CC2C (stereo unspecified)	?	-10%	28µM*	-22%	?
CC(O)C(N)C(=O)O (stereo unspecified)	0%	.	1%	.	.
CCc1nnc(NS(=O)(=O)c2ccc(NC(=O)OC)cc2)s1	1%	-5%	3%	-9%	-8%
CO/N=C(/C)CCC(=O)OC[C@@H]1O[C@H](c2ccccc2)C=C[C@@H]1Oc1ccc(OC)cc1	-3%[11.2 µM]	-8%[11.6 µM]	-1%[11.2 µM]	-10%[11.6 µM]	-5%[11.5 µM]
CC(=O)c1ccc(-c2c(C3C4C=CCCC4(C)C(=O)N3Cc3ccccc3)ccc3ccccc23)cc1 (stereo unspecified)	-1%	.	2%	.	.
CC[N+]1=C(C)C(C)(C)c2cc(C)ccc21	40µM*[fluorescent]	?	?	0.71µM*[fluorescent]	3.5µM*
CCOC(=O)C/C(C)=N\Nc1nc(-c2ccccc2)cs1	-7%	?	4%	?	14µM*
O=C(O)/C=C/C(=O)Nc1ccc(SC(F)(F)C(F)(F)C(F)(F)F)cc1	0%	-1%	32µM*	0%	-3%
Oc1ccccc1-n1nc2ccc3nonc3c2n1	0%	-7%	4%	-16%	-7%
O=c1oc2ccc3ccccc3c2cc1-c1nnc(Nc2ccc(F)cc2)s1	-33%	6%	-8%	-14%	?
COc1cccc(CCNC(=O)c2c(O)nc3ccccn3c2=O)c1	5%	-3%	-5%	-6%	-4%
[O-]/[N+](=C/c1ccc(F)cc1)c1ccc(Cl)cc1	-1%	?	-1%	-24%	32µM*
